Here are results for six compounds from PubChem BioAssay.

Assay [1] concerns Human papillomavirus type 1a protein E7 (residues 44-93). Nature of the assay: small molecules binding HPV E7 44-93 – biochemical, small-molecule microarray, residues 44-93, 635 nm fluorescence, primary screen (AID 1108).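 Further: E7 fragment applied at 1 µg/mL in TBST for 1 h at 4 C; score combines spot fluorescence with its signal to noise ratio.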 The note with it: fluorescence 635 nm, higher = more signal.
Assay [2] can be described thus: hepatitis C replication reporter changes, two-sided – Huh7 cells, luciferase reporter, HCV replication inhibitor project, primary screen (AID 1109).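 Further: huh7 hepatoma cells harbouring a luciferase neomycin HCV replicon reporter; luciferase luminescence as measure of HCV replicon replication; test concentration not given here.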 As to conditions: Huh7 HCV replicon luciferase reporter, 48 h; higher = more signal.
In assay [3] the target is Left-right determination factor 2 (Homo sapiens) (UniProt O00292). The assay is described as follows: small molecules binding LEFTY2 protein – biochemical, small-molecule microarray, 635 nm fluorescence scan, primary screen (AID 1110). The note with it: higher = more signal.
The target of assay [4] is Calmodulin-1 (Homo sapiens) (UniProt P0DP23). Nature of the assay: small molecules binding calmodulin-1 with EGTA – biochemical, small-molecule microarray, Cy5-labelled CALM1, profiling panel (AID 1111).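 Further: labelled calmodulin applied in Tris saline Tween buffer holding calcium plus EGTA and DTT.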 The note with it: Cy5-CALM1 binding fluorescence, higher = more signal.
Assay [5] has the same target. The assay is described as follows: small molecules binding Ca-loaded calmodulin-1 – biochemical, small-molecule microarray, Cy5-labelled CALM1, plus calcium, artefact control for SMM control-protein annotation, profiling panel (AID 1112).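 Further: score merges spot fluorescence with signal to noise from triplicate slides.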 The note with it: Cy5-CALM1 binding fluorescence, higher = more signal.
The nature of assay [6]: probe aWnt5a binding to arrayed compounds – biochemical, biotinylated probe, 635/667 nm fluorescence, primary screen (AID 1113).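 Further: score merges 667 nm fluorescence intensity with signal-to-noise per printed feature.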 The note with it: small-molecule microarray, higher = more signal.
A short description of assay [7]: probe aShh binding to arrayed compounds – biochemical, biotinylated probe, 635/667 nm fluorescence, primary screen (AID 1114).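 Further: probe is biotin-labelled aShh protein from a stem cell growth factor screen; measures binding of labelled protein to compounds printed on the slide; score merges feature fluorescence at 667 nm with signal-to-noise.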 The note with it: small-molecule microarray, higher = more signal.
The nature of assay [8]: probe aNog binding to arrayed compounds – biochemical, biotinylated probe, 635/667 nm fluorescence, primary screen (AID 1115).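 Further: probe is biotinylated aNog protein used at 0.15 µg/mL for 1 h at 4 C; z-score combines 667 nm fluorescence of each spot with its signal to noise.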 As to conditions: small-molecule microarray, higher = more signal.
For assay [9], the target named is Torsin-1A-interacting protein 1 (Homo sapiens) (UniProt Q5JTV8). The assay is described as follows: compound microarray binding of lysate hLAP1 – cell lysate, small-molecule microarray, COS7 lysate, 635/667 nm fluorescence, primary screen (AID 1116). As to conditions: 635 nm fluorescence, higher = more signal.
Assay [10] has as its target Alpha-bungarotoxin (Bungarus multicinctus) (UniProt P60615). The assay is described as follows: compounds binding labelled alpha-BTX control protein – biochemical, small-molecule microarray, Alexa647 label, 635/667 nm fluorescence, artefact control for SMM control protein annotation, profiling panel (AID 1117). The note with it: alpha-BTX-A647 binding fluorescence, higher = more signal.

Assay [11] addresses Albumin (Bos taurus) (UniProt P02769). The assay is described as follows: compounds binding labelled BSA control protein – biochemical, small-molecule microarray, Alexa647 label, 635/667 nm fluorescence, artefact control for SMM control protein annotation, profiling panel (AID 1118).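 Further: score merges 667 nm emission intensity and signal-to-noise per printed compound spot.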 The note with it: BSA-A647 binding, fluorescence 635 nm, higher = more signal.
Assay [12] is described as follows: probe aXIP binding to arrayed compounds – biochemical, NeuroSMM set, 635/667 nm fluorescence, primary screen (AID 1119).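 Further: probe is the protein aXip251-270 applied at 1 µg/mL to compound-printed slides; binding of probe to printed compounds measured as 667 nm fluorescence plus signal to noise.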 As to conditions: small-molecule microarray, higher = more signal, called active from +8 up or from −8 down.
Assay [13] in a line: probe aNOTCH3 binding on compound microarray – biochemical, small-molecule microarray, 635/667 nm fluorescence, primary screen (AID 1120).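 Further: probe is a biotin-tagged antibody raised against NOTCH3 rather than NOTCH3 protein; score merges spot fluorescence near 667 nm with spot signal to noise.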 As to conditions: higher = more signal.
Assay [14] is described as follows: probe aNOTCH2 binding on compound microarray – biochemical, small-molecule microarray, 635/667 nm fluorescence, primary screen (AID 1121).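 Further: score merges feature fluorescence read at 667 nm with its signal to noise.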 As to conditions: higher = more signal.
For assay [15], the target named is Carbonic anhydrase 2 (Homo sapiens) (UniProt P00918). Nature of the assay: compounds binding carbonic anhydrase 2 – biochemical, small-molecule microarray, Alexa647-labelled CAII, profiling panel (AID 1122). As to conditions: CAII-A647 binding fluorescence, higher = more signal.
Assay [16] can be described thus: COS7 lysate on small-molecule microarray, probe aHis, 635 nm (AID 1123).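 Further: z-score combines 667nm fluorescence intensity with signal-to-noise per printed compound spot.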 As to conditions: COS7 cell lysate, fluorescence, higher = more signal.
Assay [17] can be described thus: probe aLAP1 signal on lysate-treated microarray – cell lysate, small-molecule microarray, COS7 lysate, primary screen (AID 1124).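 Further: lysate comes from COS7 cells expressing LAP1 and is applied at 0.3 µg/mL; score merges spot fluorescence near 667 nm with signal-to-noise over triplicate slides.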 The note with it: probe aLAP1, fluorescence, higher = more signal.
Assay [18] deals with Sam68 (KHDRBS1). Nature of the assay: compounds binding KHDRBS1 protein – biochemical, small-molecule microarray, 635 nm fluorescence, primary screen (AID 1125).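 Further: score merges 667 nm channel intensity with signal to noise over triplicate slides.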 As to conditions: higher = more signal.
Assay [19] relates to Chordin-like protein 2 (CHRDL2). Nature of the assay: compounds binding chordin-like 2 – biochemical, small-molecule microarray, 635 nm fluorescence, primary screen (AID 1126).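 Further: printed compound slides probed with Chrdl2 protein at 4 µg/mL for 1 h at 4 C; score merges 667 nm emission intensity with signal to noise over three replicate slides.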 The note with it: fluorescence 635 nm, higher = more signal.
The target of assay [20] is Concanavalin-A (Canavalia ensiformis) (UniProt P02866). Nature of the assay: compounds binding concanavalin A lectin – biochemical, small-molecule microarray, Alexa647 label, 635 nm, artefact control for SMM control protein annotation, primary screen (AID 1127).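 Further: z combines 667 nm emission intensity with signal-to-noise across three replicate slides.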 The note with it: ConA-A647 binding fluorescence, higher = more signal.

Molecules are shown by their SMILES. Activity calls are given as the source filed them.

Chain of Concanavalin-A (Canavalia ensiformis) (P02866 whole entry, looked up): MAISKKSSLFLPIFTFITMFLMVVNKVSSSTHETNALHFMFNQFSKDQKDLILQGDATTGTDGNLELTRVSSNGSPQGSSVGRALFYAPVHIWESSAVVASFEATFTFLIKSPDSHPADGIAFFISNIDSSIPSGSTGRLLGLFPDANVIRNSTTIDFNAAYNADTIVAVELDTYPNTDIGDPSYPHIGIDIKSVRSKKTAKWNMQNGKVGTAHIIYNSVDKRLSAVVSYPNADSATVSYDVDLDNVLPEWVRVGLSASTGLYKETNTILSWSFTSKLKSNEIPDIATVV
Chain of Torsin-1A-interacting protein 1 (Homo sapiens) (Q5JTV8 whole entry, looked up): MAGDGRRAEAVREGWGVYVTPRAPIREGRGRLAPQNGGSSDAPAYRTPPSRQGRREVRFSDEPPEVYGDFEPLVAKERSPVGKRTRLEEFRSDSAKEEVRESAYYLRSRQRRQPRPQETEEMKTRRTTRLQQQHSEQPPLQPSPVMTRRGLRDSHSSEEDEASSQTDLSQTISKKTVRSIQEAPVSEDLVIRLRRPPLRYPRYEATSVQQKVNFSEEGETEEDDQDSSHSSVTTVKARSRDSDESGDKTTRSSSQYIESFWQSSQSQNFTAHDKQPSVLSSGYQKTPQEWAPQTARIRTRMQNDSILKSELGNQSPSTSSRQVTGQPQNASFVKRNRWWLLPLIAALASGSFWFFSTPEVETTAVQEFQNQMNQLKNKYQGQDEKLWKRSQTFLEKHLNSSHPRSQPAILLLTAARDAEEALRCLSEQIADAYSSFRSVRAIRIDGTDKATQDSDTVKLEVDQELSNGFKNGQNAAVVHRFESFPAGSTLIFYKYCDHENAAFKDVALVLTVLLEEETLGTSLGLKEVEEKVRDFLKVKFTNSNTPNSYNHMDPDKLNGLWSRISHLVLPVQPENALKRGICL
Chain of Alpha-bungarotoxin (Bungarus multicinctus) (P60615 whole entry, looked up): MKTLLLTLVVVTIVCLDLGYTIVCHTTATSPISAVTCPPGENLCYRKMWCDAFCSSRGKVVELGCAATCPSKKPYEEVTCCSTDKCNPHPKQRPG
Chain of Left-right determination factor 2 (Homo sapiens) (O00292 whole entry, looked up): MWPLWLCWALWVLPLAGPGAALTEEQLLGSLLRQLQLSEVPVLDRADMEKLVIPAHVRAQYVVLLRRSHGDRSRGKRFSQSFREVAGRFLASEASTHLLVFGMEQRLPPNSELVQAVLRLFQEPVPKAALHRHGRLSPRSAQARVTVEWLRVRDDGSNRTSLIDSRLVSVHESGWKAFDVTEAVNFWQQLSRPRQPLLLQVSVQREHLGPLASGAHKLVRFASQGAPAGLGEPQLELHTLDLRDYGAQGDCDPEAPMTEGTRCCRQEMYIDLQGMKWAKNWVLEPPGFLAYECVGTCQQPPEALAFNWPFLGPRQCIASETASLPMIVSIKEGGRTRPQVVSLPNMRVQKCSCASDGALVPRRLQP
Chain of Albumin (Bos taurus) (P02769 whole entry, looked up): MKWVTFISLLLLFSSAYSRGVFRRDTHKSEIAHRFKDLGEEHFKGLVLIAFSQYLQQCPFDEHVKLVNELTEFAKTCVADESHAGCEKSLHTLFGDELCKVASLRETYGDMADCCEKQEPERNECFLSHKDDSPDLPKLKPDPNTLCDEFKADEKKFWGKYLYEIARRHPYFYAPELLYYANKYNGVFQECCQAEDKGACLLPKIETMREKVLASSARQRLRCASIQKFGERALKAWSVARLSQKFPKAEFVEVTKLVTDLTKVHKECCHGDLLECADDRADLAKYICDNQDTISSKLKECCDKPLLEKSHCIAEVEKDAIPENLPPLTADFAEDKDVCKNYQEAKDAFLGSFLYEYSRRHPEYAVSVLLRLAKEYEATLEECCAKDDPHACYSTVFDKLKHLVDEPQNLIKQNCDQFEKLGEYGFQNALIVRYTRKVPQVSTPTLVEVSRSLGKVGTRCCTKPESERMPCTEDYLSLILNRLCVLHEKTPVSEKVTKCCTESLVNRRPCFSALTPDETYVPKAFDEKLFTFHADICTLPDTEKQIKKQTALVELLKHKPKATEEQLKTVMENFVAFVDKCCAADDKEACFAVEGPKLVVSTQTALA

As to `COC(=O)[C@@H]1CC[C@H](C)[C@@H](c2ccc(C)cc2)N1C(=O)c1ccc(C=NOC[C@@H](O)[C@H]2O[C@@H]3OC(C)(C)O[C@@H]3[C@H]2O)cc1`, the composite z-score in assay [1] is 1.15; in assay [3], 0.414; in [4], 0.504; in assay [5], -0.12; in assay [6], -0.117; in [7] it was -0.0709. Moreover, the composite z-score was -0.168 in assay [8]; 0.555 in [9]; 0.776 in [10]; 0.333 in [11]; -0.0014 in assay [13]; -0.128 in assay [14]. Moreover, the composite z-score in assay [15] was found to be 0.368; in [16] it was 0.424; in assay [17], 0.228; in assay [18], 1.02; in assay [19] it was 0.402; in [20], 0.736. Further, in assay [2], the z-score was -0.447. In assay [12], the composite Z-score is -0.187 (inactive).

With `CC(CCN1CCc2nc(-c3ccccc3)c(-c3ccccc3)cc2C1)=NO[C@H](C)c1cn([C@H](CO)Cc2ccccc2)nn1`, the composite z-score was -0.93 in assay [1]; 0.332 in assay [3]; 0.0521 in [4]; 0.509 in assay [5]; -0.0242 in assay [6]; -0.16 in assay [7]. Further, the composite z-score is -0.0309 in [8]; 0.34 in assay [9]; 1.2 in assay [10]; 0.901 in [11]; -0.155 in assay [13]; -0.161 in [14]. Moreover, the composite z-score was 0.367 in assay [15]; 0.585 in assay [16]; 0.0245 in assay [17]; -0.29 in [18]; 0.26 in assay [19]; 0.158 in [20]. This compound also showed a z-score in assay [2] of -2.3. Moreover, in [12], the composite Z-score was -0.248 (inactive).

For `COc1ccc(O[C@H]2C=C[C@@H](c3ccccc3)O[C@@H]2CON=C2c3cc(OC)ccc3O[C@H](c3cccc(OC)c3)[C@H]2O)cc1`, the composite z-score was -0.382 in [1]; 0.804 in assay [3]; -0.0756 in assay [4]; 0.335 in assay [5]; -0.0735 in assay [6]; 0.296 in [7]. Further, the composite z-score is -0.106 in assay [8]; 0.399 in assay [9]; 0.328 in [10]; 0.322 in assay [11]; -0.122 in assay [13]; -0.255 in [14]. Besides, the composite z-score was 0.417 in assay [15]; 0.567 in [16]; 1.15 in assay [17]; 0.164 in [18]; 0.171 in assay [19]; -0.996 in assay [20]. In addition, the z-score in assay [2] is -1.78. In assay [12], the composite Z-score was -0.222 (inactive).

On to `CC(=O)OC[C@H]1O[C@H](CCON=C(C)CCN2CCCc3nc(C)c(C)cc32)C=C[C@@H]1OC(C)=O`, for which the composite z-score in assay [1] was 1.33; in assay [3], 0.686; in [4], -0.191; in assay [5], -0.947; in [6], -0.0229; in [7] it was -0.138. Further, the composite z-score in assay [8] was 0.189; in assay [9] it was 0.489; in assay [10], 0.133; in assay [11], 0.159; in assay [13], 0.121; in assay [14], -0.0482. For the same compound, the composite z-score in [15] is 0.416; in [16] it was 0.214; in assay [17], 0.926; in assay [18], 1.29; in [19], 0.662; in assay [20] it was 0.672. The z-score in [2] is -0.186. For the same compound, the composite Z-score in assay [12] was -0.01 (inactive).

With `CC(=O)OC[C@H]1O[C@@H](ON=C(C)CCN2CCCCc3nc(C)c(C)cc32)[C@H](OC(C)=O)[C@@H](OC(C)=O)[C@@H]1OC(C)=O`, the composite z-score in assay [1] is 1.16; in [3] it was 0.962; in [4] it was -0.336; in assay [5], -0.767; in assay [6], -0.0337; in assay [7] it was 0.0121. Moreover, the composite z-score in [8] was -0.0129; in [9], 0.479; in assay [10] it was -0.546; in assay [11] it was 0.536; in [13] it was 0.0282; in assay [14] it was -0.115. Moreover, the composite z-score in assay [15] was 0.163; in [16], 0.773; in [17], -0.0796; in assay [18], 1.29; in [19] it was 1.27; in [20] it was 0.289. This compound yielded a z-score in assay [2] of -0.997. Moreover, the composite Z-score in assay [12] was -0.288 (inactive).

Regarding `COC(=O)[C@@H]1CC[C@H](C)[C@@H](c2ccc(Br)cc2)N1C(=O)C(F)(F)F`, the composite z-score in assay [1] was -1.1; in assay [3] it was 0.179; in [4], -0.257; in [5], 0.137; in [6], -0.226; in [7] it was -0.476. Further, the composite z-score in assay [8] was -0.127; in assay [9], -0.287; in assay [10] it was 0.263; in assay [11] it was -0.591; in assay [13], -0.232; in assay [14], -0.1. Besides, the composite z-score in assay [15] is -0.292; in assay [16], 0.23; in [17], 0.0015; in [18], -0.412; in [19], -0.183; in assay [20], -0.317. The same compound came in with a z-score in assay [2] of -0.317. For the same compound, the composite Z-score in [12] is -0.225 (inactive).
